Screens from PubChem.
VACV mCherry inh = vaccinia inhibition (mCherry reporter); AID 720579; Vaccinia virus mCherry reporter infection, fluorescence; actives 0.63% (n = 310,000); Potency, µM (top dose mostly 36.5 µM), for the others: top-dose activity change, negative = inhibition, hits mostly inhibitors; calls by dose curve; tested in A549 cells; note: nearly all actives have a fitted effect of over 35% in size
VACV Venus inh = inhibitors of vaccinia virus (Venus reporter); Vaccinia virus Venus reporter expression, fluorescence; Potency, µM (series often up to 36.5 µM), for inactives: top-dose activity change, negative = inhibition, most hits filed as inhibitors; actives 0.46% (n = 330,000); AID 720580; calls by dose curve; tested in A549 cells; note: nearly all actives have a fitted effect of over 30% in size
MARV entry inh = blocks Marburg virus binding to or entry into cells; Marburg virus pseudotyped entry inhibition, cell reporter; Potency, µM (top dose mostly 37.8 µM), inactives show at the highest dose activity change, negative = inhibition, usual class: inhibitors; actives 1.8% (n = 300,000); calls by dose curve; tested in HEK293 cells
LASV entry inh = Lassa virus entry inhibition; Lassa virus pseudotype entry inhibition, cell reporter; Potency, µM (doses to about 37.9 µM), for the others: at the top dose activity change, negative = inhibition, actives largely listed as inhibitors; actives 1.2% (n = 300,000); AID 540256; calls by dose curve; tested in HEK293 cells; note: nearly all actives have a fitted effect of over 50% in size
FMDV antiviral = foot and mouth disease virus antiviral activity. FMDV antiviral cell-based qHTS. Potency, µM (doses to about 57.9 µM), inactives show at the top dose activity change, negative = inhibition, actives largely listed as inhibitors. actives 1.2% (n = 410,000); calls by dose curve; tested in HEK293T cells; note: read-out not given here; nearly all actives have a fitted effect of over 45% in size
Starred values were filed as active, the others as inactive; i = inactive; ? = inconclusive; . = no result shown; [ ] = dose if it differs, or a comment. A selection: hits, their analogues and other compounds. The true share with any hit is near 3.2%. % is set by controls: 0 for no effect and ±100 for the full control effect; potency is the fitted concentration of half-maximal effect.

SMILES	VACV mCherry inh	VACV Venus inh	MARV entry inh	LASV entry inh	FMDV antiviral
N#CC1=C(c2ccccc2)/C(=C/c2ccccc2)OC1=O	i	-1.4%	?	-25.3%	6.31µM*
Cc1cccc(C)c1-n1nnnc1C(c1ccnc2ccccc12)N1CCN(c2ccccc2F)CC1 (stereo not given)	-24.3%	-4.9%	.	.	-20.7%
O=C(OCc1ccc(F)cc1)c1ccc2c(c1)-c1ccccc1C2=O	.	-19.4%	-3.0%	1.12µM*	44.0%
COc1cc(-c2noc(-c3ccc(NCC4CCCO4)c([N+](=O)[O-])c3)n2)cc(OC)c1OC (stereo not given)	-11.5%	-8.9%	-0.9%[46.1 µM]	3.8%[46.1 µM]	11.2µM*
O=C1c2cccc3cccc(c23)C(=O)N1CCN1CCN(CC(O)COCc2ccc(Cl)cc2)CC1 (stereo not given)	11.2µM*	?	?	18.4µM*	?
COc1ccc(C(C)N(C)Cc2nc(N3CCN(C(=O)c4ccco4)CC3)c3ccccc3n2)cc1 (stereo not given)	1.8%	-0.4%	.	.	6.6%
COc1ccc(-c2cc(C(F)F)n3ncc(C(=O)n4ccnc4C)c3n2)cc1	-10.5%	?	?	-15.3%	14.1µM*
CSCCC(c1nnnn1C1CCCC1)N1CCN(C/C=C/c2ccccc2)CC1 (stereo not given)	20.5%	-5.2%	.	.	-14.9%
CC(C)n1ncc2c(C(=O)N3CCN(Cc4ccc(Br)s4)CC3)cc(C3CC3)nc21	.	.	.	.	-29.7%
COc1ccc(-c2csc(NC(=O)c3ccccc3S(C)(=O)=O)n2)cc1	i	-7.1%	?	?	25.1µM*
COc1ccc(CN(C)CC(=O)Nc2ccc(N3CCOCC3)cc2)cc1OC	-17.8%	-6.4%	?	0.8%	-17.8%
CS(=O)(=O)c1ccc(-c2cccc3c2OC(CNC(=O)c2ccnc(Cl)c2)C3)cc1 (stereo not given)	-4.7%	0.0%	.	.	-22.9%
COc1ccccc1NC(=O)c1cnc(SCC(=O)NCC2CCCO2)n(C)c1=O (stereo not given)	-10.6%	-9.9%	?	?	25.1µM*
Cc1ccc(C(=O)C=CC=Cc2ccccc2)cc1	-9.1%	-5.3%	.	.	44.3%
O=C1C=C(Nc2ccccc2O)c2ccccc2C1=O	5.01µM*	?	?	?	?
O=C(O)c1ccc(N/N=C/c2ccc(OC(=O)c3ccccc3Cl)cc2)cc1	-11.2%	-10.8%	?	0.708µM*	12.6µM*
Clc1ccc2c(N/N=C/c3ccccc3Br)ccnc2c1	-21.0%	-12.9%	?	-1.4%	0.0%
C=CCN1C(=O)/C(=C/c2ccc3c(c2)CCCN3CCC)C(=O)NC1=S	2.7%	18.7%	17.0%	14.2%	31.6µM*
Cc1cc(C)cc(-n2ccn(CC(=O)Nc3ccccc3F)c(=O)c2=O)c1	-8.5%	-15.9%	.	7.9%[46.1 µM]	-9.4%
Cc1noc(C)c1C(=O)N1CCC1(C)C(=O)NS(=O)(=O)c1cccc(F)c1 (stereo not given)	i	0.0%	.	.	10.9%
COc1cccc(N2CCN(C(=O)C3CCCN(S(=O)(=O)c4ccc(Br)s4)C3)CC2)c1 (stereo not given)	-26.7%	-16.0%	?	?	17.8µM*
COc1ccccc1C(=O)N[C@@H]1c2ccccc2C2(CCN(Cc3nccs3)CC2)[C@H]1OC	-20.6%	-6.2%	.	.	-13.7%
CN(CC(=O)Nc1ccc(F)c(F)c1F)C(=O)CCCSc1nc2ccccc2[nH]1	i	-20.0%	?	14.3%	-8.2%
Cc1ccc(Cl)cc1NS(=O)(=O)c1ccc(N2CCCCS2(=O)=O)cc1	-20.3%	-20.3%	.	6.6%[46.1 µM]	11.2µM*
C=CCC[C@H](Cc1ccc(F)cc1)C(=O)O[C@H](CNC(=O)[C@@H](CC=C)CC(=O)N(CCO)Cc1ccccc1)c1ccccc1	2.0%	-18.1%	.	.	39.8µM*
SMILES	VACV mCherry inh	VACV Venus inh	MARV entry inh	LASV entry inh	FMDV antiviral
COc1ccc(N2CCN(C(=O)C3Cc4ccccc4N3C(C)=O)CC2)cc1 (stereo not given)	-4.9%	-3.8%	.	11.8%[46.1 µM]	-0.5%
COc1ccc(C2=Nc3ccccc3N(C(=O)c3ccc4ncccc4c3)C2C(=O)NC(C)(C)C)cc1 (stereo not given)	-6.6%	-10.0%	.	.	10.6%
O=C(O)c1nn(CCOc2c(Cl)cccc2Cl)c(=O)c2ccccc12	11.2µM*	8.8%	?	?	-3.2%
CC(=O)O[C@H]1[C@H]2O[C@]23[C@@H]2CC[C@]4(O)C[C@@H](O)CC[C@]4(C)C2CC[C@]3(C)[C@H]1c1ccc(=O)oc1 (stereo not given in full)	31.6µM*	0.0316µM*	.	.	?
O=C(Nc1ncccc1O)c1ccc(S(=O)(=O)Nc2ccccc2)cc1	?	-23.5%	-20.7%[46.1 µM]	?	-2.6%
CNC(=O)[C@@H]1C[C@H](NC2CCCCCCC2)CN1Cc1cccc(OC)c1OC	-9.9%	-0.9%	.	.	-1.6%
Cc1ccc(OCCCCNC2CCCC(C)C2C)c(C)c1 (stereo not given)	?	10µM*	11.2µM*	?	-17.2%
CSc1ccccc1C(=O)NCc1nc(-c2cccc(NC(=O)c3ccoc3C)c2)oc1C	?	-29.2%	.	.	31.6µM*
